For 21 molecules, growth inhibition results are on record in PubChem BioAssay (NCI).

Compounds without any hit were thinned out: in the full panel of roughly 79,000, 15% have a hit. Unmarked numbers belong to inactive results. Calls of active or inactive are those of the source. No stated cut-off is given here; in the data, active means growth inhibition above about 70%; inactive means the rest.

Experiment [1] is described as follows: NCI Yeast Anticancer Drug Screen. Data for the rad50 strain (AID 155).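 Further: 0% = growth of vehicle-only cultures of the same strain.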 The settings on record: S. cerevisiae rad50 strain growth inhibition; at 50.0 µM; stronger effect = higher value. The method in brief: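 Relative growth inhibition (compound vs vehicle) was measured in yeast with a defined repair-gene alteration.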
The nature of experiment [2]: NCI Yeast Anticancer Drug Screen. Data for the mec2-1 strain (AID 157). The settings on record: S. cerevisiae mec2-1 strain, at 50.0 µM, stronger effect = higher value. The method in brief: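 Cells of the genetically defined mec2-1 yeast strain are incubated with test compound. Inhibition of growth is calculated against vehicle-treated controls.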
Experiment [3] is described as follows: NCI Yeast Anticancer Drug Screen. Data for the sgs1 mgt1 strain (AID 161).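 Further: 0% = growth of cultures given vehicle only.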 To be noted: S. cerevisiae sgs1 mgt1 strain, at 50.0 µM, stronger effect = higher value. The essentials:
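Test agents were incubated with a DNA-repair-mutant yeast strain. Growth was then read and compared against vehicle-treated controls.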

A short description of experiment [4]: NCI Yeast Anticancer Drug Screen. Data for the cln2 rad14 strain (AID 165).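 Further: 0% = growth equal to vehicle treated cultures.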 To be noted: S. cerevisiae cln2 rad14 strain, at 50.0 µM, stronger effect = higher value. The essentials:
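The screen exposed genetically defined yeast (cln2 rad14) to test compounds and scored growth inhibition relative to vehicle-treated controls.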

A short description of experiment [5]: NCI Yeast Anticancer Drug Screen. Data for the bub3 strain (AID 167). The settings on record: S. cerevisiae bub3 mutant strain, at 50.0 µM, stronger effect = higher value. The method in brief:
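Screening used yeast with an engineered genetic alteration affecting cell cycle control. Compound-exposed cultures were compared with vehicle cultures, and reduced growth was taken as inhibition.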

Experiment [6] can be described thus: NCI Yeast Anticancer Drug Screen. Data for the mlh1 rad18 strain (AID 175). To be noted: S. cerevisiae mlh1 rad18 strain growth inhibition; at 50.0 µM; stronger effect = higher value. The essentials: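 Compound-treated yeast growth, normalised to vehicle controls. Strain bears defined DNA repair mutations.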

In the case of `Cc1ccc(S(=O)c2ccccc2[N+](=O)[O-])cc1` (stereo unspecified), the growth inhibition in experiment [1] is 4.85%; in experiment [2], 9.45%; in experiment [3], 1.7%; in experiment [4], 22%; in experiment [5], -0.6%; in experiment [6], -2%.
With `Cc1nc2c(=O)n3c4c(cccc4c2o1)CCC3`, the growth inhibition in experiment [1] was 14.4%; in experiment [2] it was 10.4%; in experiment [3], 21.6%; in experiment [4], 14.5%; in experiment [5] it was 14.5%; in experiment [6] it was -48.4%.
Regarding `CCCCCCCC(CC#N)(CCCCC)CCCCCC` (stereo unspecified), the growth inhibition is 16.6% in experiment [1]; -10.1% in experiment [2]; 11.9% in experiment [3]; -8.3% in experiment [4]; 7.1% in experiment [5]; 26.1% in experiment [6].
Consider `COc1ccccc1NC(=O)NCCN1CCCC1`, for which the growth inhibition was -2.15% in experiment [1]; 8.1% in experiment [2]; 31.1% in experiment [3]; -8.9% in experiment [4]; 9.45% in experiment [5]; 5.3% in experiment [6].
For `CCOC(=O)/C(=C/c1ccc(N(C)C)cc1)N(CC)CC`, the growth inhibition in experiment [1] was -34.2%; in experiment [2] it was -10.2%; in experiment [3], -14.9%; in experiment [4], 13.4%; in experiment [5], 7.25%; in experiment [6], -18.6%.
As for `C(=N\N1CCN(/N=C/c2ccc(OCc3ccccc3)cc2)CC1)/c1ccc(OCc2ccccc2)cc1`, the growth inhibition is -12.6% in experiment [1]; -3.95% in experiment [2]; 7.65% in experiment [3]; -19.4% in experiment [4]; 0.2% in experiment [5]; -16.8% in experiment [6].
Regarding `Br`, the growth inhibition in experiment [1] is -11.7%; in experiment [2], -33.1%; in experiment [3], -54.9%; in experiment [4], -20%; in experiment [5] it was -30.6%; in experiment [6], -44.1%.
Regarding `O=C(O)[C@H]1C[C@H](O)CCN1`, the growth inhibition in experiment [1] is -30.4%; in experiment [2], -8.65%; in experiment [3], -34.2%; in experiment [4], 1.25%; in experiment [5], -3.85%; in experiment [6], -10.6%.
On to `CCC(CC)(Cc1ccccc1)C(=O)O`, for which the growth inhibition in experiment [1] is 9.65%; in experiment [2] it was -17.7%; in experiment [3], 12.7%; in experiment [4], 1.65%; in experiment [5] it was 11.7%; in experiment [6] it was 36.4%.
Take `CCCCS(=O)(=O)CCCCCCl`: the growth inhibition in experiment [1] is 1.55%; in experiment [2], -2.95%; in experiment [3] it was -6.25%; in experiment [4], -13.5%; in experiment [5] it was -6.45%; in experiment [6], 9.55%.
For `NC1CC(=O)c2sccc21` (stereo unspecified), the growth inhibition in experiment [1] is 9.8%; in experiment [2], 2.15%; in experiment [3], 16.8%; in experiment [4], 9.2%; in experiment [5] it was 17.8%; in experiment [6], 1.25%.
In the case of `CCOC(=O)Nc1ccn(C2OC(COC(C)=O)C(OC(C)=O)C2OC(C)=O)c(=O)n1` (stereo unspecified), the growth inhibition is 19.9% in experiment [1]; -11.4% in experiment [2]; 15.1% in experiment [3]; -46.4% in experiment [4]; -1.9% in experiment [5]; 8.3% in experiment [6].
In the case of `CC12CCC[C@@](C)(C(=O)OC3OC(CO)C(O)C(O)C3O)[C@H]1CCC13CC4CC(OC4(CO)[C@H]1O)[C@@H]23` (stereo partly specified), the growth inhibition in experiment [1] was -8.45%; in experiment [2], -26.1%; in experiment [3], -20.9%; in experiment [4] it was -18.8%; in experiment [5], -20.7%; in experiment [6], -17.9%.
With `CCCCCCC(/C=N\N=C\c1ccco1)=C\c1ccccc1`, the growth inhibition is -2.7% in experiment [1]; 6.15% in experiment [2]; 1.25% in experiment [3]; 2.75% in experiment [4]; 16.9% in experiment [5]; -7.8% in experiment [6].
Turning to `O=C1/C(=C\C=C\c2ccccc2)CCC/C1=C/C=C/c1ccccc1`, the growth inhibition in experiment [1] is 15.3%; in experiment [2], 5.05%; in experiment [3] it was 5.7%; in experiment [4], 20.8%; in experiment [5] it was 34%; in experiment [6], 3.1%.
For the molecule `c1cncc([O][Ge]([O]c2cccnc2)([O]c2cccnc2)[O]c2cccnc2)c1`, the growth inhibition in experiment [1] was 8.6%; in experiment [2], 15.8%; in experiment [3], 31%; in experiment [4] it was 24.1%; in experiment [5], 3%; in experiment [6], 35.8%.
With `C=C1C(=O)[C@@]23CC[C@@H]4[C@@]5(C)CCC[C@@]4(OC5=O)C2(C)CC[C@]1(OC)C3` (stereo partly specified), the growth inhibition in experiment [1] is 87.2% (active); in experiment [2] it was 92.5% (active); in experiment [3], 88.3% (active); in experiment [4], 88.5% (active); in experiment [5], 88.4% (active); in experiment [6] it was 90.7% (active).
As to `Cc1cccc(NS(=O)(=O)c2ccc(Cl)cc2)c1C`, the growth inhibition is 98.5% (active) in experiment [1]; 98.3% (active) in experiment [2]; 98.2% (active) in experiment [3]; 98.3% (active) in experiment [4]; 98.4% (active) in experiment [5]; 98.7% (active) in experiment [6].
`N#CC1=CNc2ccccc2N=C1N`: the growth inhibition is 8.55% in experiment [1]; -4.75% in experiment [2]; 28.4% in experiment [3]; 8.55% in experiment [4]; 28.2% in experiment [5]; 24.1% in experiment [6].
With `N#Cc1[nH]c(=O)n(-c2ccc(Cl)cc2)c1N`, the growth inhibition in experiment [1] is -30.1%; in experiment [2], -58.6%; in experiment [3] it was -19%; in experiment [4], -11.3%; in experiment [5], -12.4%; in experiment [6], -33%.
Regarding `C=C(Cl)CSC(C)(C)C`, the growth inhibition in experiment [1] is -9.4%; in experiment [2] it was 5.8%; in experiment [3], -6.7%; in experiment [4] it was -19.6%; in experiment [5], -18.2%; in experiment [6], -8.5%.
